From PubChem BioAssay (NCI) come the findings set out here.

What all share (experiment): NCI-60 one-dose screen, 48 h (100 = growth as untreated, 0 = no growth, -100 = all killed)
Holding throughout (settings): 10 µM unless noted

In assay [1] the test system is NCI-H23 lung.
For assay [2], the system named is NCI-H226 lung.
In assay [3] the test system is NCI-H322M lung.
For assay [4], the system named is HOP-62 NSCLC.
The subject of assay [5] is HOP-92 NSCLC.
The subject of assay [6] is NCI-H522 lung.
Assay [7] deals with A549/ATCC NSCLC.
Assay [8] deals with 786-0 renal.
The test system of assay [9] is COLO 205 colon.
Assay [10] has as its system DU-145 prostate.
For assay [11], the system named is K-562 leukemia.
Assay [12] has as its system MALME-3M melanoma.
In assay [13] the test system is MDA-MB-231 breast.
Assay [14] concerns RXF 393 renal.
For assay [15], the system named is SF-268 CNS.
Assay [16] concerns SF-295 CNS.
Assay [17] relates to SF-539 CNS.
For assay [18], the system named is UACC-257 melanoma.
Assay [19] has as its system M14 melanoma.
For assay [20], the system named is NCI-H460 lung.

This is part of a sample that, as a whole, favours compounds with a hit. Of some 83,000 tested, about 20% had one in any assay.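 Compound tested at a single concentration for 48 hours in 96-well plates; a percent growth value below 10 was scored as active.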 Values without a mark were called inactive. Calls of active or inactive are those of the source.

Turning to `C/C(=C(\c1ccc(OCCN2CCOCC2)cc1)c1ccc(OC(=O)Cc2ccccc2)cc1)c1ccc(Cl)cc1`, the growth in assay [1] is 86%; in assay [2], 103%; in [3], 90.6%; in [4], 98.9%; in assay [5] it was 70%; in assay [6], 72.9%. The growth was 90.4% in assay [7]; 77.7% in [8]; 106% in assay [9]; 97.8% in assay [10]; 7.15% (active) in [11]; 104% in [12]. In addition, the growth in assay [13] is 96.8%; in assay [14], 89.6%; in assay [15], 90.1%; in assay [16] it was 98.9%; in assay [17], 98.2%; in assay [18] it was 87.5%. Besides, in assay [19], the growth is 85.1%.
`ClC1OC(Cl)(Cl)C(Cl)(Cl)OC1(Cl)Cl` (centres undefined): the growth in assay [1] was 98.6%; in [2] it was 94.7%; in assay [3], 100%; in assay [4], 104%; in assay [20], 128%; in [6], 89.4%. The growth in assay [7] is 102%; in [8] it was 109%; in assay [9] it was 110%; in assay [10] it was 114%; in [11], 98.1%; in assay [12], 97.5%. Also, the growth in assay [13] was 105%; in [14] it was 110%; in [15], 108%; in assay [16], 109%; in [17], 91%; in [18], 99.5%. In assay [19], the growth is 98.1%.
With `c1ccc2c(c1)sc1ccccc12`, the growth in assay [1] was 99.8%; in assay [2] it was 94.7%; in [3], 95.7%; in [4], 97.7%; in [20], 109%; in assay [5] it was 74.7%. The growth in [6] was 98.9%; in assay [8], 105%; in assay [9], 98.6%; in assay [10] it was 110%; in assay [11], 105%; in assay [12], 84%. Also, the growth in assay [13] was 93.8%; in assay [14], 107%; in assay [15] it was 109%; in assay [16], 101%; in [17], 93.9%; in [18], 109%. For the same compound, in [19], the growth was 94%.
For the compound `O=NN1CCCCC1`, the growth was 104% in [1]; 109% in assay [2]; 128% in assay [3]; 102% in [4]; 116% in [20]; 110% in assay [5]. Also, the growth in assay [7] was 102%; in assay [8], 103%; in [9] it was 107%; in [10], 107%; in [11], 121%; in assay [12] it was 120%. The growth is 95.9% in [13]; 118% in assay [14]; 96.1% in assay [15]; 119% in assay [16]; 91.8% in assay [17]; 97.8% in assay [18]. Also, the growth in assay [19] is 103%.
With `Cc1ccc(P(=O)(O)O)cc1`, the growth in assay [1] was 108%; in assay [2], 99.2%; in assay [3], 111%; in assay [4], 120%; in assay [5], 120%; in assay [6], 101%. Further, the growth in [7] is 102%; in assay [8], 103%; in assay [9], 126%; in [10] it was 116%; in assay [11], 98.9%; in assay [12], 96%. Further, the growth in [13] is 98.6%; in [14] it was 98.8%; in assay [15], 109%; in assay [16], 100%; in assay [17] it was 94.2%; in assay [18], 103%. The growth in [19] was 104%.
For the compound `C[C@]12CCC(=O)C[C@@H]1CC[C@@H]1[C@@H]2CC[C@]2(C)[C@@H](OC(=O)N(CCCl)N=O)CC[C@@H]12`, the growth is 29.5% in assay [1]; 45.8% in assay [2]; 49.3% in assay [3]; 23.9% in [4]; -8.11% (active) in assay [5]; 22.3% in assay [6]. Moreover, the growth in assay [7] is 28.2%; in assay [8] it was 14.2%; in [9] it was 31.8%; in assay [10], -53.4% (active); in assay [11], 10.7%; in assay [12], 57.2%. Moreover, the growth was 69.6% in assay [13]; 32.7% in assay [14]; 12.7% in assay [15]; -29.6% (active) in [16]; -28.5% (active) in [17]; 57.5% in assay [18]. For the same compound, in assay [19], the growth is 17.7%.
For the compound `N#CC(N)c1ccccc1` (centres undefined), the growth is 109% in assay [1]; 100% in assay [2]; 113% in [3]; 114% in assay [4]; 113% in [5]; 109% in [6]. Also, the growth in assay [7] was 109%; in assay [8] it was 105%; in [9], 116%; in assay [10], 106%; in assay [11] it was 116%; in assay [12], 98.9%. Also, the growth in [13] is 108%; in assay [14] it was 112%; in [15], 102%; in assay [16], 102%; in assay [17], 103%; in [18], 101%. Further, in [19], the growth was 99.8%.
For the compound `CC1=C2[C@H]3OC(=O)[C@@H](C)[C@@H]3CC[C@@]2(C)C=CC1=O`, the growth in assay [1] was 54.5%; in assay [2] it was 92%; in assay [3], 85.8%; in assay [4] it was 111%; in assay [20] it was 116%; in assay [6], 123%. The growth in [8] was 106%; in assay [9], 96.7%; in assay [10], 109%; in assay [11], 110%; in assay [12], 87.3%; in assay [13], 112%. Also, the growth in assay [15] was 107%; in assay [16], 106%; in [17] it was 83.3%; in assay [19], 120%.
